Some structures have more than one record in an assay (separate samples or runs), and their calls can disagree. Activity calls are given as the source filed them. Rule for the calls: active = hit-call score of the fitted dose curve at least 0.9, where 1 is the maximum; inactive = score below 0.9.
Experiments:
[1] = ATG_CRE_CIS: Attagene CIS-FACTORIAL HepG2 Assay for human cAMP Responsive Element (CRE) binding protein 3 (AID 2282926); conditions: HepG2 CRE cis-reporter, Attagene multiplexed mRNA; actives raise or lower the signal
How it was run: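 Cells carrying cis-regulated reporter constructs respond through their own endogenous factors. After 24 h treatment, RNA is reverse-transcribed, amplified, labelled and sized by capillary electrophoresis; up- and down-regulation are both scored against vehicle.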

[2] = biological target: CCAAT/enhancer-binding protein beta (Homo sapiens) (UniProt P17676); experiment: ATG_C_EBP_CIS: Attagene CIS-FACTORIAL HepG2 Assay for human CCAAT/Enhancer Binding Protein (C/EBP) beta (AID 2282927); conditions: HepG2 Attagene cis-factorial transcription factor reporter; actives raise or lower the signal
How it was run: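 Transiently transfected HepG2 (MRTU library, endogenous TF-driven promoters); 24 h dosing; total RNA → oligo(dT) RT → PCR → 6-FAM primer extension → HpaI digest → CE; fit bidirectionally vs DMSO.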

[3] = ATG_CMV_CIS: Attagene CIS-FACTORIAL HepG2 Assay for human CMV (Internal Marker) (AID 2282928); conditions: HepG2 CMV promoter reporter, transcription factor profiling; actives raise or lower the signal;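 note: endpoint acts as a background internal control marker rather than a target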
How it was run: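 24 h chemical treatment, HepG2 with transient multi-reporter transfection; RNA → oligo(dT) RT → PCR → 6-FAM extension → HpaI digest → CE fluorescence. Bidirectional fit, DMSO negative control.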

Sequence of CCAAT/enhancer-binding protein beta (Homo sapiens) (P17676 whole entry, looked up): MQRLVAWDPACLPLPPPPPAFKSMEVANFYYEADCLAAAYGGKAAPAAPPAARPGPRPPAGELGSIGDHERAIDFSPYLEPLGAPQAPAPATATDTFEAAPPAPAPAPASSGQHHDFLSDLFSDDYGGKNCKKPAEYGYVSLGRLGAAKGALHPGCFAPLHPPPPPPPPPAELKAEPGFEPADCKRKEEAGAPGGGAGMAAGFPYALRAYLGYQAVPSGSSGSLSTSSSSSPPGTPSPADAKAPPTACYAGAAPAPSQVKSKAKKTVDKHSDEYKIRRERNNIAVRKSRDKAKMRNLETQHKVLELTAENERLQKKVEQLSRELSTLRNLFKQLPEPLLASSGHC

Row | Structure (SMILES) | outcome [1] | outcome [2] | outcome [3] | AC50 [3]
1 | O=S(=O)(O)C(F)(F)C(F)(F)C(F)(F)C(F)(F)C(F)(F)C(F)(F)C(F)(F)C(F)(F)C(F)(F)C(F)(F)F | inactive | inactive | inactive | –
2 | O=S(=O)(O)c1ccccc1 | inactive | inactive | inactive | –
3 | Cc1ccc(S(=O)(=O)O)cc1 | inactive | inactive | inactive | –
4 | CCO[Si](CCC1CCC2OC2C1)(OCC)OCC (stereo unspecified) | inactive | inactive | inactive | –
5 | COC(=O)C(F)(F)C(F)(F)C(F)(F)F | inactive | inactive | inactive | –
6 | COCC1CCC(CO)CC1 (stereo unspecified) | inactive | inactive | inactive | –
7 | NS(=O)(=O)O | inactive | inactive | inactive | –
8 | CN(CCO)S(=O)(=O)C(F)(F)C(F)(F)C(F)(F)C(F)(F)C(F)(F)C(F)(F)C(F)(F)C(F)(F)F | inactive | inactive | inactive | –
9 | O=C(O)CN(CCCN(CC(=O)O)CC(=O)O)CC(=O)O | inactive | inactive | inactive | –
10 | COc1cccc(O)c1 | inactive | inactive | inactive | –
11 | CC1CNCC(C)O1 (stereo unspecified) | inactive | inactive | inactive | –
12 | COC(O)c1ccccc1 (stereo unspecified) | inactive | inactive | inactive | –
13 | CNNCc1ccc(C(=O)NC(C)C)cc1 | inactive | inactive | inactive | –
14 | COc1cc(OC)nc(NC(=O)NS(=O)(=O)Nc2ccccc2C(=O)N(C)C)n1 | inactive | inactive | inactive | –
15 | CC(C)C=O | inactive | inactive | inactive | 87.6 µM (active)
16 | CCN(CCC#N)c1ccccc1 | inactive | inactive | inactive | –
17 | c1cnc2c(c1)ccc1cccnc12 | inactive | inactive | inactive | 2.89 µM (active)
18 | Cc1cncc(C)c1 | inactive | inactive | inactive | –
19 | CC(C)(C)c1ccc(CCC=O)cc1 | inactive | inactive | inactive | –
20 | CC(C)(c1ccc(Oc2ccc(N)cc2)cc1)c1ccc(Oc2ccc(N)cc2)cc1 | inactive | inactive | inactive | –
21 | CCCCCCCCCCCCCC[n+]1ccccc1 | inactive | inactive | inactive | –
22 | CCCCc1ccc2ccccc2c1S(=O)(=O)O | inactive | inactive | inactive | –
23 | Cc1ccc2ccc3ccc(C)cc3c2c1 | inactive | inactive | inactive | –

From PubChem BioAssay (EPA / NIEHS)
